M18AAP inhibitor = PfM18AAP inhibitors, malaria aminopeptidase, primary screen, biochemical, QFRET, recombinant enzyme. H-Glu-NHMec fluorogenic cleavage. AID 1822, 2009. M18 aspartyl aminopeptidase (Plasmodium falciparum 3D7). inhibition, % at 7.35 µM. actives 1.2% (n = 290,000);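 active = inhibition above the campaign mean inhibition over all tested compounds plus 3 SD, cut at about 28% in these data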;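 note: 0% = plate median of test compound wells and 100% = 2 mM ZnCl2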
ALR H2O2 inh = inhibitors of human ALR sulfhydryl oxidase, primary screen, biochemical, H2O2 detection, HRP-luminol luminescence, single point; FAD-linked sulfhydryl oxidase ALR (Homo sapiens), P55789; purified ALR, DTT oxidation; inhibition, % (test concentration not listed); actives 3.8% (n = 290,000); AID 485317, 2010;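 active = mean replicate inhibition above about 79%, with every replicate also reaching it, limit read from the data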
Target sequence (P55789 whole entry, looked up): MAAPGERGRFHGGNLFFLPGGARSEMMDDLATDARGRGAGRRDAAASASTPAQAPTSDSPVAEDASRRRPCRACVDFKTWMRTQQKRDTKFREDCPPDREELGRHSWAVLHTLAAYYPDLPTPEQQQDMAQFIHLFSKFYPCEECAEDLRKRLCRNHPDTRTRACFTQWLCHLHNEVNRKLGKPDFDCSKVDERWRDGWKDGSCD
Mot1-301 SUMO = yeast Mot1-301 growth rescue at high temperature, primary screen, SUMOylation pathway inhibitor project, S. cerevisiae, ATP luminescence, 38.5C; S. cerevisiae Mot1-301 growth rescue; percent above DMSO median, 100 means doubled; growth rescue, % at 18.8 µM; actives 1% (n = 320,000);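 active = every valid replicate shows activation above 250% relative to neutral control wells; inactive = the rest, any valid replicate at or below 250%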;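 note: OY570 slx delta 5 strain wells were the positive control but not used for scaling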
HIF activator = HIF pathway transcriptional activators, primary screen, cell-based, U2OS HRE-luciferase, luminescence; U2OS HRE-luciferase reporter; normalized: DMSO 0%, desferrioxamine 100%; activation, % at 7.5 µM (by protocol); actives 0.32% (n = 300,000); AID 1910, 2009;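 active = mean activation of at least 10% of the iron chelator positive control signal, with at least half of replicates also reaching 10%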
Mot1 SUMO dose = growth restoration of Mot1-301 yeast on galactose, dose response, SUMO pathway inhibitor project, whole organism, S. cerevisiae, ATP luminescence, cherry-picked samples; shares compounds with Mot1-301 SUMO; S. cerevisiae Mot1-301 galactose growth, 24 h; -100 = growth of slx-deleted rescue strain; growth activity, percent, % at 42 µM; 2,300 tested, under 10 active; AID 493004, 2010;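 active = Signal drops as the depositor expects, and the fitted half-maximal dose is no more than ten times the top valid tested dose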;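 note: more negative values mean stronger growth rescue toward the control strain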
Starred values were filed as active, the others as inactive; ? = inconclusive; / = no result given; + = active, no number; [ ] = dose if it differs, or a comment. Sampled rows, rich in hits. Any-hit rate of the full collection: about 5.3%.

SMILES | M18AAP inhibitor | ALR H2O2 inh | Mot1-301 SUMO | HIF activator | Mot1 SUMO dose
Clc1ccc(CN(Cc2ccccc2)C(c2cccs2)c2nnnn2C2CCCC2)cc1 (stereo not given) | 2.6 | -13.1 | 656.6* | 1.4 | 0.6
CCc1c(C)c2ccc(OCC(=O)OC(C)C)c(C)c2oc1=O | 0.0 | -6.1 | 378.8 | 0.0 | 0.7
O=C(CCSc1nnnn1-c1ccccc1)N1CCOCC1 | -7.1 | -3.5 | 687.5* | -0.7 | 0.7
COc1cc(Cl)c(C)cc1NC(=O)COC(=O)c1ccc(CN2CCCC2=O)cc1 | / | 0.6 | -3.9 | / | /
COc1ccc(NC(=O)CN(c2ccc(C(C)C)cc2)S(=O)(=O)c2c(C)noc2C)cc1OC | 5.9 | 36.4 | 366.9* | / | 0.2
Cc1ccc(S(=O)(=O)Nc2cc(Cl)c(O)cc2C)cc1 | 7.7 | / | -13.1 | -0.2 | /
O=C(CNC(=O)c1ccc(Cl)cc1)NCC(F)(F)F | -1.5 | -4.3 | 9.3 | -1.9 | /
CCc1ccc(NC(=O)CN2CCCN(S(=O)(=O)c3ccc(F)cc3)CC2)cc1 | 3.1 | -2.7 | 172.9 | -0.2 | /
CC1(C)Cc2c(cnn2-c2ccc(F)cc2)C(NC(=O)CCCN2CCCCC2=O)C1 (stereo not given) | -1.7 | -1.8 | 523.1* | -0.1 | 0.2
Cc1ccc(NCN2C(=O)C3C4C=CC(C4)C3C2=O)cc1 (stereo not given) | -13.4 | 61.5 | -7.2 | 2.0 | /
O=C(Cc1cccs1)N1CCCC(c2nc3c(nnn3Cc3ccc(F)cc3)c(=O)[nH]2)C1 (stereo not given) | 6.1 | 1.0 | 532.9* | -0.3 | 0.5
CCc1cc(=O)n2[nH]c(C)c(-c3ccc(OC)cc3)c2n1 | -7.7 | 32.5 | 31.2 | -38.7 | /
O=C(Oc1ccccc1N1C(=O)C2CC=CCC2C1=O)c1ccc(Br)cc1 (stereo not given) | 5.7 | -5.8 | 549.1* | 0.0 | -0.2
Cc1cc(C)n(-c2cc(-n3nc(C)cc3C)ncn2)n1 | -7.6 | / | 2.3 | -0.2 | /
O=C(CSc1ncccn1)c1ccccc1Br | 13.0 | ? | 435.6* | 1.2 | -1.3
COc1cccc(CC2CC(=O)N(c3ccc4c(C)cc(=O)oc4c3)C2=O)c1 (stereo not given) | 1.4 | / | -6.3 | -0.8 | /
Cc1cc(C)cc(-n2c(C)cc(/C=N/NC(=O)c3ccncc3)c2C)c1 | 4.1 | / | 154.0 | -0.6 | /
CN(CC(=O)Nc1ccc(N2CCOCC2)cc1)C(=O)CC(c1ccccc1)c1ccccc1 | -6.0 | / | -12.2 | / | /
CNC(=O)NNC(=O)c1csc(-c2ccc(C(F)(F)F)cc2Cl)n1 | 3.4 | 12.6 | 381.1* | -0.2 | 0.0
CCOC(=O)c1ccc(NC(=O)c2c(NC(=O)CCC(=O)O)sc3c2CCCCC3)cc1 | 26.2 | -5.0 | 630.8* | 0.0 | -0.4
O=C(COC(=O)CNC(=O)c1ccc(Cl)cc1)Nc1ncc(C(F)(F)F)cc1Cl | 2.8 | -2.2 | 595.7* | 0.2 | -0.2
CC(C)OC(=O)CC1C(=O)NCCN1C(=O)COc1ccc(C(C)(C)C)cc1 (stereo not given) | -3.6 | -2.2 | 19.4 | 0.2 | /
COc1cc(O)oc1C=Nc1ccc(C(=O)O)cc1 | -6.0 | -25.4 | 577.4* | 1.1 | -2.1
CS(=O)(=O)C1=NSC2=NC(=O)/C(=C\c3ccc(OS(=O)(=O)c4ccccc4)cc3)C(=N)N21 | 5.1 | 65.3 | 399.1* | -0.1 | 0.5
O=c1c2ccccc2nc2sc(Nc3cccc(Cl)c3)nn12 | / | -4.3 | 5.8 | / | /
SMILES | M18AAP inhibitor | ALR H2O2 inh | Mot1-301 SUMO | HIF activator | Mot1 SUMO dose
C=CCOc1ccc(/C=C/C(=O)OCC(=O)N2CCC(c3ccccc3)=N2)cc1 | / | / | -3.5 | / | /
COC(=O)CCC(=O)OC1(C)C(=O)C2=CN(CCc3c[nH]c4ccccc34)C(c3ccc(OC)cc3)=CC2=C(Br)C1=O (stereo not given) | / | -5.7 | 419.1* | 0.6 | -0.2
CN(C)CCOC(=O)CCc1ccccc1 | 3.1 | -5.8 | 560.1* | 0.0 | -0.1
O=C(O)CCc1ccc(-c2cccs2)n1NC(=O)c1cccs1 | 4.0 | 98.9* | + | -0.4 | 0.4
O=C(CN1C(=O)NC2(CCCc3ccccc32)C1=O)c1ccc(Br)cc1 (stereo not given) | / | 0.2 | 322.1 | -0.5 | /
CC1CCCC(N2C(=O)NC(NC(=O)c3ccco3)(C(F)(F)F)C2=O)C1C (stereo not given) | 7.6 | -2.4 | 510.3* | 1.0 | -0.6
Nc1nc(-c2ccc(Cl)cc2)nc(-c2ccc(Cl)cc2)n1 | -16.6 | / | 941.9* | -0.7 | 0.4
CC(C)Cn1c(NCCO)nc2ccccc21 | 0.6 | 23.7 | 3.3 | -0.1 | /
CC(C)(C)OC(=O)N1CCC(Cc2cc(-c3ccccc3)no2)(C(=O)O)CC1 | -3.3 | 6.3 | 131.8 | -7.0 | /
CC(Oc1ccc([N+](=O)[O-])cc1)C(=O)NCCCN1CCOCC1 (stereo not given) | 5.1 | 0.9 | 505.3* | -0.2 | -0.3
On1c(-c2ccccc2Cl)nc2ncccc21 | -5.0 | -0.2 | 498.0* | -0.5 | 0.4
Cc1cccc(NC(=S)Nc2ccccn2)c1 | 11.5 | -5.8 | -1.1 | 2.7 | /
CC1(C)CC2CC(C)(CN2S(=O)(=O)c2ccccc2[N+](=O)[O-])C1 (stereo not given) | / | / | 5.8 | / | /
O=C1CC(=O)C(n2cncn2)C(c2ccc(Cl)cc2Cl)C1 (stereo not given) | 17.6 | -7.1 | + | -0.1 | -0.1
Cc1cc(C(=O)COC(=O)/C=C/c2ccco2)c(C)n1C | / | 8.1 | -7.6 | / | /
COc1ccccc1NC(=O)N1CCN(C(=O)Nc2ccccc2OC)CC1 | -17.3 | / | + | 0.2 | -0.6
COc1ccccc1C(=O)OCC(=O)NC(=O)NCc1ccccc1 | 3.9 | -5.5 | 890.8* | 0.3 | 0.9
CCCS(=O)(=O)N1CCC(C(=O)N2CCc3ccccc3C2)CC1 | 5.8 | / | 396.6* | 0.1 | 0.1
O=C(O)Cc1sc(Nc2ccccc2)nc1-c1cccs1 | 24.1 | 43.3 | 414.7* | 1.3 | -0.6
CCOC(=O)Cc1csc(SCC(=O)NC2CCS(=O)(=O)C2)n1 (stereo not given) | / | 0.1 | -5.7 | / | /
O=C(Nc1ccccc1)Nc1ccc(F)cc1F | 1.1 | -1.6 | -14.1 | 1.5 | /
O=C(NC1CCc2ccccc21)c1cc(COc2ccc(F)cc2F)on1 (stereo not given) | -7.0 | -1.6 | 396.1* | 0.1 | 0.1
CCOc1ccc(C(C)=O)cc1COC(=O)CCc1cc(OC)c(OC)c(OC)c1 | 0.0 | -2.0 | -19.8 | -0.6 | /
S=c1[nH]nc(-c2ccccn2)n1/N=C/c1ccccc1 | 5.5 | 14.0 | 368.9* | -0.2 | -0.1

Bioassay records from PubChem.
